# Laboratory results published in PubChem BioAssay (NCI).
# Compounds without any hit were thinned out: in the full panel of roughly 79,000, 15% have a hit. Unmarked numbers belong to inactive results. Active and inactive are the calls of the source. No stated cut-off is given here; in the data, active means growth inhibition above about 70%; inactive means the rest.
# Columns and labels:
# [1] = NCI Yeast Anticancer Drug Screen. Data for the rad50 strain (AID 155);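 further: 0% = growth of vehicle-only cultures of the same strain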; conditions: S. cerevisiae rad50 strain growth inhibition, stronger effect = higher value
# How it was run: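 Cells are treated with compound, grown, and their growth is then scored against vehicle-only cultures of the same repair-deficient yeast strain.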
# [2] = NCI Yeast Anticancer Drug Screen. Data for the mec2-1 strain (AID 157); conditions: S. cerevisiae mec2-1 strain, stronger effect = higher value
# How it was run: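 Compounds were applied to mec2-1 yeast cells. Their growth was then compared with that of vehicle-treated cultures to give growth inhibition.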
# [3] = NCI Yeast Anticancer Drug Screen. Data for the sgs1 mgt1 strain (AID 161);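 further: 0% = growth of cultures given vehicle only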; conditions: S. cerevisiae sgs1 mgt1 strain, stronger effect = higher value
# How it was run: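 This yeast growth screen uses a strain with defined DNA-repair lesions; compound-treated growth is compared with vehicle-treated growth.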
# [4] = NCI Yeast Anticancer Drug Screen. Data for the cln2 rad14 strain (AID 165);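 further: 0% = growth equal to vehicle treated cultures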; conditions: S. cerevisiae cln2 rad14 strain, stronger effect = higher value
# How it was run: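 Strain: cln2 rad14 yeast, altered in cell cycle control and DNA damage repair. Read-out: growth inhibition vs vehicle.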
# [5] = NCI Yeast Anticancer Drug Screen. Data for the bub3 strain (AID 167); conditions: S. cerevisiae bub3 mutant strain, stronger effect = higher value
# How it was run: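 Part of a panel of yeast mutants defective in DNA damage repair or cell cycle regulation. Each strain is grown with compound, and inhibition is calculated relative to solvent-treated cultures.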
# [6] = NCI Yeast Anticancer Drug Screen. Data for the mlh1 rad18 strain (AID 175); conditions: S. cerevisiae mlh1 rad18 strain growth inhibition, stronger effect = higher value
# How it was run: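 A repair-deficient yeast strain is exposed to test compound, and growth is scored relative to vehicle-treated controls.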
# [7] = at 5.0 µM (retest, dose inferred, filed as 0.5)
# [8] = at 50.0 µM (retest, dose inferred, filed as 5.0)
SMILES,"growth inhibition [1, 7]","growth inhibition [1, 8]","growth inhibition [2, 7]","growth inhibition [2, 8]","growth inhibition [3, 7]","growth inhibition [3, 8]",growth inhibition ([3]; at 50.0 µM),"growth inhibition [4, 7]","growth inhibition [4, 8]",growth inhibition ([4]; at 50.0 µM),"growth inhibition [5, 7]","growth inhibition [5, 8]",growth inhibition ([5]; at 50.0 µM),"growth inhibition [6, 7]","growth inhibition [6, 8]",growth inhibition ([6]; at 50.0 µM),growth inhibition ([1]; at 50.0 µM),growth inhibition ([2]; at 50.0 µM)
COc1cccc(NC(=O)C(C#N)=C(SC)SC)c1,30%,96% (active),25%,92% (active),49%,95% (active),91.2% (active),34%,41%,43%,42%,95% (active),91.2% (active),23%,59%,90% (active),–,–
O=C1/C(=C\c2ccc([N+](=O)[O-])cc2)CS(=O)(=O)C/C1=C/c1ccc([N+](=O)[O-])cc1,81% (active),96% (active),97% (active),98% (active),93% (active),96% (active),87.2% (active),91% (active),97% (active),86.8% (active),97% (active),99% (active),87.6% (active),94% (active),96% (active),–,–,–
CCCCCC[C@@H](O)C/C=C\CCCCCCCC(=O)OCCOC,-4%,2%,-3%,26%,–,–,–,2%,-4%,77.2% (active),-5%,86% (active),12.6%,0%,13%,34.1%,24.9%,5.4%
C/C(=N\NC(=S)N1CCC1)c1ccccn1,91% (active),96% (active),88% (active),98% (active),92% (active),99% (active),87.8% (active),93% (active),96% (active),87% (active),94% (active),98% (active),87.5% (active),93% (active),96% (active),–,–,–
Nc1ncnc2c(C3OC(CO)C(O)C3O)c[nH]c12 (stereo not drawn),26%,92% (active),14%,92% (active),35%,96% (active),89% (active),28%,82% (active),88.2% (active),45%,94% (active),71.1% (active),36%,94% (active),–,–,–
CN(C)c1ccc(C(=C2C=CC(=[N+](C)C)C=C2)c2ccc(N(C)C)cc2)cc1,99% (active),90% (active),99% (active),95% (active),–,–,–,99% (active),93% (active),87.2% (active),99% (active),91% (active),94.8% (active),99% (active),90% (active),91.2% (active),94.9% (active),95% (active)
CN(C)c1ccc(/C=C/c2nccc3ccccc23)cc1,-9%,96% (active),–,–,3%,97% (active),94.7% (active),-8%,96% (active),75.5% (active),4%,97% (active),93.7% (active),10%,95% (active),91% (active),91% (active),–
CC1=CC(=O)C=CC1(C)C(Cl)(Cl)Cl (stereo not drawn),-16%,-24%,–,–,0%,-6%,-11.6%,-44%,-10%,44.3%,-6%,2%,-0.65%,-10%,-22%,1%,-3.05%,–
CC(=O)Nc1ccc(C(=O)CCl)cc1,98% (active),98% (active),96% (active),99% (active),–,–,–,87% (active),93% (active),51.6%,–,–,–,98% (active),99% (active),94.7% (active),76.3% (active),51.7%
COc1ccc(N=CC2CCCCC2=O)c([N+](=O)[O-])c1 (stereo not drawn),25%,69%,29%,42%,-1%,12%,–,31%,56%,–,13%,86% (active),–,53%,61%,–,–,–
S=C(S)OCN1CCOCC1,80% (active),32%,–,–,70% (active),28%,96.8% (active),58%,20%,97.3% (active),55%,27%,98.8% (active),51%,35%,98.2% (active),98.1% (active),–
CCCCCC/C=C1\CCC(CN2CCCC2)C1=O (stereo not drawn),52%,97% (active),33%,99% (active),–,–,–,71% (active),87% (active),81.9% (active),66%,99% (active),79.5% (active),78% (active),98% (active),89.2% (active),91% (active),70.7% (active)
COC1CC(C)C(OC)c2cc(O)cc(c2O)NC(=O)/C(C)=C/C=C\C(C)C(OC(N)=O)/C(C)=C\C(C)C1OC (stereo not drawn),94% (active),97% (active),95% (active),97% (active),–,–,–,88% (active),95% (active),89.8% (active),97% (active),98% (active),90.7% (active),96% (active),97% (active),90% (active),91.2% (active),92.5% (active)
CCOc1ccc(C(CN2CCOCC2)C(C)=O)cc1OC (stereo not drawn),-3%,30%,–,–,-4%,30%,74.7% (active),0%,28%,45.4%,-8%,81% (active),78.7% (active),-18%,86% (active),63.8%,72.5% (active),–
O=C(/C=C/c1ccccc1)c1ccccc1O,9%,78% (active),–,–,4%,55%,46%,2%,40%,53.6%,1%,80% (active),49.1%,1%,78% (active),45.6%,98.5% (active),–
CCC(=O)c1ccc([N+](=O)[O-])o1,12%,97% (active),5%,99% (active),13%,100% (active),–,-6%,99% (active),–,13%,100% (active),–,3%,98% (active),–,–,–
O=[N+]([O-])/C=C/c1cccs1,95% (active),98% (active),33%,99% (active),69%,100% (active),–,16%,99% (active),–,48%,100% (active),–,4%,98% (active),–,–,–
Oc1ccc(/C=C/c2ccc(Cl)cc2)cc1,-26%,97% (active),5%,98% (active),4%,97% (active),–,7%,97% (active),–,10%,98% (active),–,13%,96% (active),–,–,–
C/C(=N\NC(=S)N(C)C)c1ccccn1,94% (active),98% (active),92% (active),99% (active),93% (active),99% (active),88.6% (active),91% (active),97% (active),89.3% (active),95% (active),99% (active),88.7% (active),95% (active),98% (active),–,–,–

SMILES,"growth inhibition [1, 7]","growth inhibition [1, 8]","growth inhibition [2, 7]","growth inhibition [2, 8]","growth inhibition [3, 7]","growth inhibition [3, 8]",growth inhibition ([3]; at 50.0 µM),"growth inhibition [4, 7]","growth inhibition [4, 8]",growth inhibition ([4]; at 50.0 µM),"growth inhibition [5, 7]","growth inhibition [5, 8]",growth inhibition ([5]; at 50.0 µM),"growth inhibition [6, 7]","growth inhibition [6, 8]",growth inhibition ([6]; at 50.0 µM),growth inhibition ([1]; at 50.0 µM),growth inhibition ([2]; at 50.0 µM)
O=C(CO)NCCO,1%,0%,3%,5%,-2%,2%,–,5%,-2%,–,5%,-5%,–,0%,2%,–,–,–
CC(C)CNC(=O)C(C)O (stereo not drawn),13%,88% (active),2%,18%,4%,40%,–,2%,14%,–,0%,7%,–,–,–,–,–,–
CCCCCCCCCCCCCCCc1ccc(C(=O)C[n+]2ccccc2)cc1,29%,96% (active),–,–,44%,98% (active),87.7% (active),22%,81% (active),54%,28%,98% (active),85.2% (active),32%,97% (active),83% (active),85.8% (active),–
CCOC(=O)C1C(C(C)C)C2(C#N)C(=N)OC1(C)C2(C#N)C#N (stereo not drawn),15%,63%,–,–,19%,58%,49.8%,6%,37%,30.2%,14%,62%,39.5%,18%,72% (active),42.5%,44.8%,–
O=C1C=CC(=O)C2=C1CC=CC2,-12%,99% (active),-2%,99% (active),29%,100% (active),–,-6%,75% (active),–,26%,100% (active),–,48%,97% (active),–,–,–
O=[N+]([O-])c1cc(-c2ccccc2)c(O)c([N+](=O)[O-])c1,31%,78% (active),22%,60%,–,–,–,27%,51%,74.8% (active),17%,55%,89.4% (active),31%,67%,92.8% (active),93.8% (active),88.8% (active)
OC(c1cc2ccc(C(F)(F)F)cc2c2cc(C(F)(F)F)ccc12)C1CCCCN1 (stereo not drawn),85% (active),98% (active),–,–,96% (active),98% (active),88.9% (active),44%,97% (active),88.2% (active),91% (active),99% (active),85.5% (active),–,–,–,89.6% (active),–
CCSC(=O)c1ccc([N+](=O)[O-])o1,20%,99% (active),6%,100% (active),31%,100% (active),–,9%,99% (active),–,13%,100% (active),–,–,–,–,–,–
CCOC(=O)COc1cc(-c2ccccc2F)nc2cc3c(cc12)OCO3,9%,24%,4%,6%,–,–,–,8%,15%,23.6%,-29%,36%,65.8%,12%,26%,17.6%,14.7%,15.1%
Nc1ccc(-c2ccc(N)c(S(=O)(=O)O)c2)cc1S(=O)(=O)O,4%,2%,–,–,5%,3%,7.85%,9%,24%,49%,6%,15%,33.2%,13%,6%,-21.8%,-11.9%,–
O=C(NNc1ccccc1)OCc1ccccc1,41%,79% (active),43%,86% (active),42%,95% (active),–,55%,97% (active),–,50%,94% (active),–,29%,84% (active),32.5%,55%,20.5%
Oc1ccc(Cc2ccc(Cl)cc2)c(O)c1,3%,98% (active),-5%,99% (active),-1%,99% (active),–,0%,98% (active),–,-2%,99% (active),–,-33%,98% (active),–,–,–
CCCCC(=O)c1ccc([N+](=O)[O-])o1,39%,98% (active),19%,99% (active),26%,100% (active),–,18%,99% (active),–,45%,100% (active),–,36%,99% (active),–,–,–
C(CCc1nn[nH]n1)CCC1CCCCC1,13%,98% (active),10%,98% (active),11%,95% (active),–,19%,97% (active),–,11%,98% (active),–,-16%,97% (active),–,–,–
CCCCCCN(CCCCCC)CCCCCCCCCCCO,15%,98% (active),7%,98% (active),10%,99% (active),–,12%,98% (active),–,16%,99% (active),–,11%,94% (active),–,–,–
CC(C)(C)c1cc([N+](=O)[O-])c(O)c([N+](=O)[O-])c1,36%,89% (active),11%,54%,15%,74% (active),–,22%,46%,–,18%,74% (active),–,2%,81% (active),–,–,–
COc1cccc(NC(=O)c2c(SC)n[nH]c2N)c1,26%,99% (active),38%,98% (active),35%,99% (active),–,30%,75% (active),–,43%,99% (active),–,11%,91% (active),–,–,–
Nc1cccc2c1-c1ccccc1C2=O,15%,89% (active),1%,18%,4%,47%,–,-1%,-7%,–,1%,15%,–,-35%,29%,–,–,–
CCC(C)(C)N(CC(=O)O)CC(=O)O,-6%,-1%,2%,-5%,2%,-1%,–,4%,-2%,–,3%,-1%,–,-6%,17%,–,–,–
